The text below walks through data of ChEMBL document CHEMBL3988442, “University of Dundee, Small-Polar-MMV Screening Library” (2021).

Each structure is given as a SMILES string. Hit rate of the full screen: of about 38,000 compounds, about 1,200 (3.2%) showed an effect of 50% or more. The median lay at about -58%. The full list was thinned out, with strong results kept by preference.

The assay concerns Plasmodium falciparum. The experiment in a line: Calibr Malaria Delayed Death Assay SOP. Type of assay: functional, organism-based. On the set-up: scale not given: in the data most compounds retested in dose-response had high values. The note with it: concentration 4.99e-06 (unit not given; other assays of the set use mol/L).
Turning to `O=C(CNC(=O)C1(c2ccc(F)cc2F)CCC1)Nc1ccccn1`, the “Percent Effect” value is recorded as -17.94%. As to `Cc1ccc(-n2cnnn2)cc1NCC(=O)Nc1ccccc1Cl`, the “Percent Effect” value amounted to 78.71%.

As for `CN1[C@H](Cn2cccn2)C[C@@H]2CN(Cc3cccs3)CC[C@@H]21.O=C(O)C(F)(F)F.O=C(O)C(F)(F)F.O=C(O)C(F)(F)F`, the “Percent Effect” value came to 75.74%.

As to `Cc1ccc(-c2cc(CNc3ncnc4c3CCNCC4)no2)cc1`, the “Percent Effect” value was 62.41%. `CN(C)C(=O)CO[C@H]1CN(Cc2ccoc2)[C@@H]2COC[C@H]12.O=C(O)C(F)(F)F`: the “Percent Effect” value was -8.838%. Under `Cc1ccc(OCC2CCCN(c3nc(CO)cs3)C2)cc1` (stereo not drawn) stands -23.08%.

`CC(C)N1CC[C@H]2[C@H](C[C@@H](Cn3cccn3)N2c2nccs2)C1.O=C(O)C(F)(F)F.O=C(O)C(F)(F)F.O=C(O)C(F)(F)F`: the “Percent Effect” value is recorded as 65%. With `N#Cc1cccc(CN2CC[C@@H]3CN(c4ncccn4)CCO[C@@H]3C2)c1.O=C(O)C(F)(F)F`, the “Percent Effect” value is -75.88%. As for `CC(C(=O)Nc1cccc(Cl)c1)N1CCN(Cc2ncc[nH]2)CC1` (stereo not drawn), the “Percent Effect” value is on record as 12.72%.

Regarding `O=C(O)C(F)(F)F.c1cnc(N2C[C@@H]3COC[C@]3(COCC3CCCC3)C2)nc1`, the “Percent Effect” value is listed as -62.66%. Regarding `NC(=O)C(NC(=O)COC1CCCC1)c1ccccc1` (stereo not drawn), the “Percent Effect” value is listed as -14.18%. Regarding `CCOc1ccc(CN(CCC#N)CCN2CCOCC2)cc1OC`, the “Percent Effect” value is on record as -106.9%. Under `COCc1noc(CNc2nc(C3CCCC3)nc3c2CCNCC3)n1` stands 26.49%; under `Cc1cc(N2CCC(O)CC2)nc(C)n1`, -73.43%.

In the case of `Cc1c(CN2C[C@H](O)[C@@H](N3CCOCC3)C2)[nH]c2ccc(F)cc12`, the “Percent Effect” value is reported as -95.14%. In the case of `c1coc(-c2nc3c(c(NCc4n[nH]c5c4CCC5)n2)CCNCC3)c1`, the “Percent Effect” value is 20.11%. As to `O=c1ccc2c(n1CC1CC1)CCN(c1ncccn1)CC2`, the “Percent Effect” value is given as 5.282%. Under `CC(C)C1SCC(=O)Nc2c1cnn2-c1ccc(Cl)cc1F` (stereo not drawn) stands -28.94%. Under `CCC(=O)N1CCC2(COCc3cnc(N4CCOCC4)nc32)C1` (stereo not drawn) stands -52.14%; under `CCNC(=O)c1ccc(N2CCCC(c3nccn3C(C)C)C2)nc1` (stereo not drawn), -31.13%; under `Nc1nc2c(c(N3CCC(CCn4cccn4)CC3)n1)CCNCC2`, 0.6794%. With `Cc1nc(C(=O)N(C)CC2CC2)nn1-c1ccccc1C(C)C`, the “Percent Effect” value is -82.1%.

As for `Cc1cccc(CN2CCn3c(C(=O)N(C)C)cnc3C2)c1`, the “Percent Effect” value is on record as -123.8%. With `Cc1csc(CNC(=O)NCC2(c3ccc4c(c3)OCO4)CC2)n1`, the “Percent Effect” value is -58.48%. Under `Fc1ccc(CC2CCN(Cc3nccs3)CC2)cc1` stands 0.00383%; under `Cc1ccc(C(CNCc2cccn2C)N2CCOCC2)s1` (stereo not drawn), -42.34%. Take `CC(C)c1cc(C(=O)NC2CCN(CC(N)=O)CC2)nn1C(C)(C)C`: the “Percent Effect” value is on record as -153%. As to `Cc1nc(N2CCCC2)ccc1NCc1ccccn1`, the “Percent Effect” value was -6.068%.
